Common to all, as to experiment: PBM binding z-score (relative to random genomic background probes); higher = stronger binding; sequences stand for … in GC…GCGATTGACAGCGTAGAATGAAGG
In assay [1] the test system is FXR:RXRa (NR concentration 270 nM, RXRa partner concentration 90 nM). The procedure, abridged: (§1)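 On custom Agilent 4×180K arrays, double-stranded probes with 34-nt variable regions carried direct-repeat seeds, single-nucleotide variants, half-site ablations or random human genomic background. Ligand-free nuclear receptor dimers were applied for 1 h, and binding was read with antibodies against each partner (one per run). Binding z-scores come from regression-normalized fluorescence, with the random background probes as reference.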

Assay [2] relates to LXRa:RXRa (NR concentration 270 nM, RXRa partner concentration 90 nM). In outline:
as §1

The test system of assay [3] is LXRa homodimer (NR concentration 270 nM). The procedure, abridged:
as §1

Assay [4] has as its system LXRb:RXRa (NR concentration 270 nM, RXRa partner concentration 90 nM). In outline: as §1
For assay [5], the system named is LXRb homodimer (NR concentration 270 nM). The procedure, abridged:
as §1

Assay [6] concerns PPARa:RXRa (NR concentration 270 nM, RXRa partner concentration 90 nM). In outline: as §1
Assay [7] deals with PPARg:RXRa (NR concentration 180 nM, RXRa partner concentration 90 nM). The procedure, abridged: as §1
For assay [8], the system named is PPARg:RXRa 270nM:90nM, anti-RXR (NR concentration 270 nM, RXRa partner concentration 90 nM). In outline: as §1
Assay [9] deals with PPARg:RXRa 30nM:10nM, anti-RXR (NR concentration 30 nM, RXRa partner concentration 10 nM). The procedure, abridged: as §1
The test system of assay [10] is PPARg:RXRa 90nM:30nM, anti-RXR (NR concentration 90 nM, RXRa partner concentration 30 nM). In outline:
as §1

The subject of assay [11] is PPARg:RXRa DBDmut IVT, anti-RXR (DBD mutation: RXRa K156A/R161A, NR concentration 270 nM, RXRa partner concentration 90 nM). The procedure, abridged:
as §1

For assay [12], the system named is PPARg:RXRa IVT, anti-PPARg (NR concentration 270 nM, RXRa partner concentration 90 nM). The procedure, abridged: as §1
Assay [13] concerns PPARg DBDmut:RXRa IVT, anti-PPARg (DBD mutation: PPARg1 K132A/R137A, NR concentration 270 nM, RXRa partner concentration 90 nM). The procedure, abridged: as §1
The subject of assay [14] is PPARg DBDmut IVT, anti-PPARg (DBD mutation: PPARg1 K132A/R137A, NR concentration 270 nM). The procedure, abridged:
as §1

For assay [15], the system named is PPARg homodimer (NR concentration 180 nM). The procedure, abridged:
as §1

Assay [16] concerns PXR:RXRa (NR concentration 270 nM, RXRa partner concentration 90 nM). The procedure, abridged: as §1
For assay [17], the system named is PXR homodimer (NR concentration 270 nM). In outline:
as §1

For assay [18], the system named is RARa:RXR (NR concentration 270 nM, RXRa partner concentration 90 nM). In outline:
as §1

In assay [19] the test system is RARa homodimer (NR concentration 270 nM). The procedure, abridged:
as §1

For assay [20], the system named is RARb:RXRa (NR concentration 270 nM, RXRa partner concentration 90 nM). In outline:
as §1

Experimental findings from the supplement of paper PMC6555819 are described below.

For the sequence TATACAGGGTCAAAGGCCATAGTACGAATGTCGA, the PBM binding z-score in assay [1] turned out to be 7.3; in assay [2] it was 6.15; in [3], 2.85; in [4] it was 5.09; in [5], 2.38; in assay [6], 6.27. The PBM binding z-score in assay [7] came to 9.09; in assay [8] it was 7.76; in assay [9] it was 6.42; in [10], 8.54; in [11], 2.29; in assay [12], 5.22. The PBM binding z-score was determined as 3.81 in assay [13]; 1.65 in assay [14]; 2.99 in [15]; 4.83 in assay [16]; 0.657 in [17]; 6.64 in assay [18]. The figures for the PBM binding z-score in [19] and in [20] were 1.1 and 4.56, respectively.

Take ACCCGGAGGACAAAGGTCAGAGCTACGCCAGTGA: the PBM binding z-score in assay [1] is 4; in assay [2], 4.23; in assay [3], 1.65; in assay [4] it was 3.55; in assay [5] it was 0.448; in assay [6] it was 5.01. For the same sequence, the PBM binding z-score was 6.33 in [7]; 6.32 in assay [8]; 3.97 in assay [9]; 5.95 in [10]; 0.224 in assay [11]; 2.99 in [12]. Also, the PBM binding z-score in assay [13] was -0.0126; in [14] it was -0.296; in assay [15], 2.98; in [16] it was 4.14; in assay [17], 0.302; in assay [18], 5. The PBM binding z-score in [19] turned out to be 0.962; in [20], 4.51.

For the sequence CAAACTGGGTCACAGAGGTCAAAGTCCGTGCGTA, the PBM binding z-score in assay [1] was found to be 6.46; in assay [2] it was 6.47; in assay [3], 6.04; in [4], 5.99; in [5] it was 1.68; in assay [6], 6.5. The PBM binding z-score in assay [7] was 9.86; in [8] it was 7.93; in [9], 6.54; in assay [10] it was 8.19; in [11] it was 7.82; in assay [12], 8.76. Besides, the PBM binding z-score in assay [13] was found to be 4.79; in assay [14], 4.1; in [15] it was 3.96; in assay [16], 6.74; in assay [17], 9; in assay [18] it was 7.06. Also, the PBM binding z-score amounted to 0.622 in [19] and 5.21 in assay [20].

For CGAACTAGGTCAAGGAGAGTGAATCTCCGCACGC, the PBM binding z-score in assay [1] is 2.98; in assay [2] it was 1.99; in assay [3] it was -0.412; in assay [4], 1.17; in assay [5] it was -0.521; in assay [6], 4.25. Besides, the PBM binding z-score in assay [7] turned out to be 7.01; in assay [8] it was 6.29; in [9], 3.34; in [10], 5.99; in [11] it was 8.29; in assay [12], 7.9. In addition, the PBM binding z-score in assay [13] was 1.48; in assay [14], 0.243; in assay [15] it was 0.896; in [16] it was 0.744; in assay [17], -0.41; in assay [18], 1.44. For the same sequence, the PBM binding z-score was -0.0147 in [19] and 3.74 in assay [20].

Take CCTACTGGGCCACAAAAGGTCATTGATTCAGTGA: the PBM binding z-score was 3.28 in assay [1]; 5.83 in assay [2]; 5.25 in assay [3]; 4.37 in assay [4]; 0.347 in assay [5]; 4.79 in assay [6]. Besides, the PBM binding z-score in assay [7] was 4.35; in assay [8] it was 4.41; in assay [9], 1.88; in [10] it was 3.74; in [11], 5.38; in assay [12], 5.41. Further, the PBM binding z-score in assay [13] is 0.516; in [14] it was 0.121; in [15], 2.8; in assay [16], 5.02; in [17], 1.16; in assay [18] it was 4.9. Besides, the PBM binding z-score was 0.618 in assay [19] and 3.95 in assay [20].

Consider GCGACTGGGGCAAAGCAGGTTACCATTAGGTTGG, for which the PBM binding z-score in [1] was 0.209; in [2] it was -0.0636; in assay [3] it was -0.502; in assay [4] it was 0.31; in [5], -0.906; in assay [6], 1.4. Besides, the PBM binding z-score is 1.11 in assay [7]; 1.39 in assay [8]; -0.263 in assay [9]; 0.675 in [10]; 4.83 in assay [11]; 3.63 in assay [12]. Further, the PBM binding z-score in [13] was -0.282; in assay [14], -0.886; in [15] it was 0.27; in [16] it was 0.143; in [17] it was -0.296; in assay [18] it was 0.139. Moreover, the PBM binding z-score was -0.535 in assay [19] and 0.975 in assay [20].

For the sequence AGAATGAGGATACCAAAGATCAGGGAAACGCTTG, the PBM binding z-score in assay [1] is 0.11; in assay [2], -0.468; in assay [3], -0.437; in assay [4], -0.336; in [5], -0.365; in assay [6] it was -0.155. The PBM binding z-score in [7] was 0.826; in [8], 0.344; in assay [9] it was 0.225; in assay [10] it was 0.512; in assay [11], 0.148; in assay [12], 0.0598. The PBM binding z-score is 0.131 in [13]; -0.145 in assay [14]; -1.29 in assay [15]; -0.349 in assay [16]; -0.0472 in assay [17]; -0.216 in assay [18]. For the same sequence, the values for the PBM binding z-score in assay [19] and in assay [20] were -0.258 and -0.0511, respectively.
